According to PubChem BioAssay:
Unmarked numbers belong to inactive results. For some assays here: Measured potencies and affinities stand elsewhere. Activity calls are given as the source filed them. Unless noted, no rule for the calls is given here.

Experiments:
[1] = antimalarial activity against Dd2 strain (AID 2302;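 active = growth inhibition above 50% at the single 2 µM test dose, taken to imply half-maximal potency below 2 µM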;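 also: 0% = DMSO untreated growth and 100% = chloroquine plus artemisinin killed control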); settings: P. falciparum Dd2 in RBCs, LDH growth readout, 72 h; at 2 µM; hits give high values
[2] = human hepatoma cell viability loss – ATP luminescence, cytotoxicity control for P. falciparum antimalarial project, primary screen (AID 2303;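 active = inhibition above 50%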;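 also: 0% = DMSO wells and 100% = digitonin-killed cells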); settings: HepG2 viability, 24-48 h, at 10 µM, hits give high values
[3] = target: L-lactate dehydrogenase (Plasmodium falciparum (isolate CDC / Honduras)) (UniProt Q27743); assay: PfLDH activity inhibition – cell lysate, 3D7 strain, counter-screen for P. falciparum growth inhibition project (AID 2304);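 also: 0% = vehicle and 100% = reference inhibitor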; settings: P. falciparum 3D7 crude extract, LDH APAD/NBT absorbance; at 2 µM; hits give high values
Chain of L-lactate dehydrogenase (Plasmodium falciparum (isolate CDC / Honduras)) (Q27743 whole entry, looked up): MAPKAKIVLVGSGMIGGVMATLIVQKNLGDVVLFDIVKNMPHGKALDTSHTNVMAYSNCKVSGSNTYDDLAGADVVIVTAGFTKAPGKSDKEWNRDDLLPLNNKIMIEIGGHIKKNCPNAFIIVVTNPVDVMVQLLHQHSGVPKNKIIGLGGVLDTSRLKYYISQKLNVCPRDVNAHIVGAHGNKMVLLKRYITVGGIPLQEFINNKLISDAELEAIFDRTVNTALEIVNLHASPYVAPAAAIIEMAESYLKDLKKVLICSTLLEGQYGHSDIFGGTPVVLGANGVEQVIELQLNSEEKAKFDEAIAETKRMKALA

[4] = inhibition of 3D7 malaria parasite growth – strain 3D7 (AID 2306);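 also: 0% = DMSO wells and 100% = chloroquine plus artemisinin control wells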; settings: P. falciparum 3D7 erythrocytic growth, LDH absorbance, 72 h; at 2 µM; hits give high values
[5] = target: Calcium-dependent protein kinase 1 (Plasmodium falciparum (isolate 3D7)) (UniProt P62344); assay: PfCDPK1 kinase inhibitors, biochemical, TCAMS library (AID 1159585; cut-off not given, nearly all actives have IC50 up to about 0.98 µM;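 also: inhibitors leave more ATP so luminescence rises with inhibition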); settings: recombinant PfCDPK1, Kinase-Glo ATP depletion luminescence
Chain of Calcium-dependent protein kinase 1 (Plasmodium falciparum (isolate 3D7)) (P62344 whole entry, looked up): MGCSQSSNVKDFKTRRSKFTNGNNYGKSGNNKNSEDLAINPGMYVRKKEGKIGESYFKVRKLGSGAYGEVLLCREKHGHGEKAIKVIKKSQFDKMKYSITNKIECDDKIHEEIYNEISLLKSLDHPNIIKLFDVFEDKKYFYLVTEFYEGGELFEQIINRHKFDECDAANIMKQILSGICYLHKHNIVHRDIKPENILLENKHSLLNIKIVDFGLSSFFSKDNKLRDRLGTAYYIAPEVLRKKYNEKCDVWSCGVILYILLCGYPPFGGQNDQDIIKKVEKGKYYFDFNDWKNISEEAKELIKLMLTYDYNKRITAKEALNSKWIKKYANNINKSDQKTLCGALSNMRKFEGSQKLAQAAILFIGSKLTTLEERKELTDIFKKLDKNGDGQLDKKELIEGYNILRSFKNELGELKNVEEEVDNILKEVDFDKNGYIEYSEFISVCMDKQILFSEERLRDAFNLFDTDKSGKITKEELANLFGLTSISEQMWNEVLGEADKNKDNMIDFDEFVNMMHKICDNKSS

[6] = target: Plasmodium falciparum protein kinase 6 (PK6, PF3D7_1337100) (UniProt Q8IDW1); assay: PfPK6 kinase inhibitors, biochemical, TCAMS library (AID 1159586); settings: recombinant PfPK6, Kinase-Glo ATP depletion luminescence
Chain of Plasmodium falciparum protein kinase 6 (PK6, PF3D7_1337100) (Q8IDW1 1-305): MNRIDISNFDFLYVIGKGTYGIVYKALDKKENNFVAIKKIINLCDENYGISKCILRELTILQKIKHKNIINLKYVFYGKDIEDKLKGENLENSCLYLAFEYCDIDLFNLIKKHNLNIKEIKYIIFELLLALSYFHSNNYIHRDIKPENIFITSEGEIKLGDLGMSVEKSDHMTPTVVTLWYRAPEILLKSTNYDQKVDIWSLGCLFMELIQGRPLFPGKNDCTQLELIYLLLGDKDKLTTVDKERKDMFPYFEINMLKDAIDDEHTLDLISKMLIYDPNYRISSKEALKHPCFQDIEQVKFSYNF

[7] = target: Protein kinase 7 (PK7), Plasmodium falciparum 3D7 (PF3D7_0213400) (UniProt Q7YTF7); assay: inhibition of Plasmodium PK7 catalytic activity – biochemical, TCAMS antimalarial set, Kinase-Glo luminescence (AID 1159587); settings: recombinant PfPK7, Kinase-Glo ATP depletion luminescence
Chain of Protein kinase 7 (PK7), Plasmodium falciparum 3D7 (PF3D7_0213400) (Q7YTF7 1-343): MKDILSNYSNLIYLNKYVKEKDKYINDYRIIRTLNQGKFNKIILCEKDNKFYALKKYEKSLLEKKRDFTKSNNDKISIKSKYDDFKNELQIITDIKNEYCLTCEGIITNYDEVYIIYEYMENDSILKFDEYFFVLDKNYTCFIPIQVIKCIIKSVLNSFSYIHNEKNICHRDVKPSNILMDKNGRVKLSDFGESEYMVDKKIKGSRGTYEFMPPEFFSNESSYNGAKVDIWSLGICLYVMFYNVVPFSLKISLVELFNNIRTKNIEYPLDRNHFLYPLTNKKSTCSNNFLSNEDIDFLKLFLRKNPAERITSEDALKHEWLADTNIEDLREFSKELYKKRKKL

[8] = target: Calcium-dependent protein kinase 4 (Plasmodium falciparum (isolate 3D7)) (UniProt Q8IBS5); assay: PfCDPK4 kinase inhibitors, biochemical, TCAMS library (AID 1159588; cut-off not given, nearly all actives have IC50 up to about 0.91 µM); settings: recombinant PfCDPK4, Kinase-Glo ATP depletion luminescence
Chain of Calcium-dependent protein kinase 4 (Plasmodium falciparum (isolate 3D7)) (Q8IBS5 whole entry, looked up): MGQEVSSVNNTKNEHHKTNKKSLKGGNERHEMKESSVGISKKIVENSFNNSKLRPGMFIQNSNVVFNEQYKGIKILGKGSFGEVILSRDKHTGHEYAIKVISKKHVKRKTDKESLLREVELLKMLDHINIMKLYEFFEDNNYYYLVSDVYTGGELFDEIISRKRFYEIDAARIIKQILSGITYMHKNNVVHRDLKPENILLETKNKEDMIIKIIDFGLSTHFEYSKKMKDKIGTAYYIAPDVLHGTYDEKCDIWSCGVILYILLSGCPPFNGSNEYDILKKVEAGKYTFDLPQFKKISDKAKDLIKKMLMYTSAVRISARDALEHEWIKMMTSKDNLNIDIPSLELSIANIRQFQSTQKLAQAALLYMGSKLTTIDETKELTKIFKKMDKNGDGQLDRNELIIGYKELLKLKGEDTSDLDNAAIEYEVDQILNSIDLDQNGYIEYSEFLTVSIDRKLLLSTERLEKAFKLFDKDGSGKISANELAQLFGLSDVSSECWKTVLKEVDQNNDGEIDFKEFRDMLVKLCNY

| Compound | growth inhibition [1] | inhibition [2] | inhibition [3] [%] | growth inhibition [4] | outcome [5] | outcome [6] | outcome [7] | outcome [8] |
| --- | --- | --- | --- | --- | --- | --- | --- | --- |
| COc1ccc(N2CCN(CCCCNC(=O)c3ccc(NC(=O)c4cc(C(F)(F)F)cc(C(F)(F)F)c4)cc3)CC2)cc1OC | 100% (active) | 9% | 1 | 101% (active) | inactive | inactive | inactive | inactive |
| CC(C)C[C@@H]1C(=O)N[C@H](C2Cc3ccccc3C2)C(=O)N1[C@@H](C(=O)O)c1ccc(F)cc1F | -2% | 10% | -1 | 98% (active) | inactive | inactive | inactive | inactive |
| COc1ccc(-n2c(=O)c3c(n4c(SC(C)C)nnc24)-c2ccccc2CC32CCCCC2)cc1 | 15% | -3% | -1 | 99% (active) | inactive | inactive | inactive | inactive |
| COc1cc2c(cc1C(F)(F)F)N(C(=O)Nc1cccc(-c3ccc(CN(C)C)cc3)c1)CC2 | 93% (active) | 95% (active) | 1 | 101% (active) | inactive | inactive | inactive | inactive |
| CN(C)Cc1c(O)ccc2[nH]c(-c3cccc(F)c3)nc12 | 71% (active) | 9% | -2 | 99% (active) | inactive | inactive | inactive | inactive |
| Cc1cccc2[nH]c(-c3ccc(-c4ccc(NC(=O)C5CCN(C)CC5)cc4)cc3)nc12 | 92% (active) | 28% | 1 | 100% (active) | inactive | inactive | inactive | inactive |
| COc1ccc(O)c(C(=O)c2cc(C#N)c(=O)n(-c3ccc(Oc4ccccc4)cc3)c2)c1 | 20% | 22% | 5 | 97% (active) | inactive | inactive | inactive | inactive |
| CCOc1cc(C(=O)NCc2ccc(Cl)c(Cl)c2)ccc1-c1nc2ccc(Cl)cc2[nH]1 | 4% | 10% | -2 | 97% (active) | inactive | inactive | inactive | inactive |
| COc1ccc(CNC2CCN(C)CC2)cc1-c1ccc(S(=O)(=O)NC2CCC2)c(C)c1 | 96% (active) | 24% | 0 | 101% (active) | inactive | inactive | inactive | inactive |
| CCNC(=O)Nc1cccc(-c2ccc(-c3nc4c(C)cccc4[nH]3)s2)c1 | 20% | 32% | -4 | 96% (active) | inactive | inactive | inactive | inactive |
| COc1ccc(CCON2C(N)=NC(N)=NC2(C)C)cc1OC | 93% (active) | 64% (active) | 2 | 96% (active) | inactive | inactive | inactive | inactive |
| COc1ccc(NC(=O)[C@H](CC(C)C)Nc2cc(C)nc(NCc3cccc(C)c3)n2)cc1 | 90% (active) | 24% | -1 | 101% (active) | inactive | inactive | inactive | inactive |
| CCc1cc(C(=O)c2cccc(C)c2)c(NC(=O)CN2CCN(C(=O)c3ccco3)CC2)s1 | 85% (active) | -13% | -5 | 91% (active) | inactive | inactive | inactive | inactive |
| c1cncc(CN2CCCN(c3ccc4c(c3)CCN(Cc3ccc(-c5ncc[nH]5)cc3)CC4)CC2)c1 | 33% | 7% | 2 | 99% (active) | inactive | inactive | inactive | inactive |
| CC(C)(C)OC(=O)c1c(NC(=O)/C=C/c2ccc(O)c(O)c2)sc2c1CCCC2 | 77% (active) | 4% | 2 | 97% (active) | inactive | inactive | inactive | inactive |
| CC(C)C1=C[C@H]2C[C@]3(C4OCCO4)[C@@H]4CC[C@@H](C)[C@H]4C[C@@]2(C(=O)OCC2COCO2)[C@]13C(=O)OC(c1ccccc1)c1ccccc1 (stereo not given in full) | 96% (active) | 2% | 4 | 92% (active) | inactive | inactive | inactive | inactive |
| CC(CCCCC(=O)Nc1ccc(CC(C)NCCc2cccc(Cl)c2)cc1)NCCc1cccc(Cl)c1 (stereo not given) | -1% | 28% | -1 | 91% (active) | inactive | inactive | inactive | inactive |
| CN1CCN(c2cc3c(cc2Cl)CCN3C(=O)Cc2ccc(Cl)c(NC(=O)Nc3cccc([N+](=O)[O-])c3)c2)CC1 | 51% (active) | -1% | -7 | 99% (active) | inactive | inactive | inactive | inactive |
| N#Cc1cccc(NC(=O)Nc2ccc(-c3ccc(-c4nc5ccc(C(F)(F)F)cc5[nH]4)cc3)cc2)c1 | 100% (active) | 51% (active) | -2 | 102% (active) | inactive | inactive | inactive | inactive |
| Cc1c(F)cc(C(=O)NC2CC2)cc1-c1ccc2c(cnn2S(=O)(=O)c2ccc(C#N)cc2)c1 | 92% (active) | 17% | 0 | 97% (active) | inactive | inactive | inactive | inactive |

| Compound | growth inhibition [1] | inhibition [2] | inhibition [3] [%] | growth inhibition [4] | outcome [5] | outcome [6] | outcome [7] | outcome [8] |
| --- | --- | --- | --- | --- | --- | --- | --- | --- |
| CCCN(CC)CCOC(=O)c1ccccc1 | 1% | 2% | -4 | 99% (active) | inactive | inactive | inactive | inactive |
| Fc1ccc(-c2csc3ncnc(Cl)c23)cc1 | 95% (active) | 3% | -1 | 94% (active) | inactive | inactive | inactive | inactive |
| Cc1c(S(=O)(=O)Nc2ccc3nccc(N4C[C@@H](C)N[C@@H](C)C4)c3c2)sc2ccc(Cl)cc12 | -4% | -8% | 5 | 92% (active) | inactive | inactive | inactive | inactive |
| O=C(Nc1ccc(Cl)cc1)c1ccc(CN2CCCN(Cc3cccc(O)c3)CC2)cc1 | 69% (active) | 52% (active) | 4 | 100% (active) | inactive | inactive | inactive | inactive |
| Cc1cc(N2CCCC2)nc(/N=C(\N)Nc2cccc(C(F)(F)F)c2)n1 | 100% (active) | 33% | 1 | 101% (active) | inactive | inactive | inactive | inactive |
| Cc1cc(NCCC(=O)NCc2cccc(F)c2)nc(Nc2ccccc2)n1 | 15% | -4% | -3 | 94% (active) | inactive | inactive | inactive | inactive |
| Cc1ccc(Oc2ncccc2C(=O)Nc2cccc3cccnc23)c(C)c1 | 76% (active) | -13% | 0 | 99% (active) | inactive | inactive | inactive | inactive |
| CCNc1cc(C(=O)N[C@@H](Cc2ccccc2)[C@H](O)CNC(C)Cc2cccc(Cl)c2)cc(N2CCCCS2(=O)=O)c1 (stereo not given in full) | 77% (active) | -6% | 1 | 98% (active) | inactive | inactive | inactive | inactive |
| CC(=O)Nc1cccc(-c2cn(-c3ccc(OCc4cccc(F)c4)c(Cl)c3)c3ncncc23)c1 | 66% (active) | 7% | -4 | 100% (active) | inactive | inactive | inactive | inactive |
| CC1(C)N=C(N)N=C(N)N1OCCOc1ccc2ccccc2c1 | 96% (active) | 70% (active) | 5 | 93% (active) | inactive | inactive | inactive | inactive |
| COc1ccc2c(NN=Cc3ccncc3)cc(C)nc2c1 | 95% (active) | -4% | -4 | 99% (active) | inactive | inactive | inactive | inactive |
| C=C[C@]1(C)C[C@@H](OC(=O)CNC[C@@H](O)CN2C[C@H](c3ccnc4ccc(OC)nc34)OC2=O)[C@]2(C)[C@H](C)CC[C@]3(CCC(=O)[C@H]32)[C@@H](C)[C@@H]1O | 82% (active) | 0% | -3 | 89% (active) | inactive | inactive | inactive | inactive |
| CCN(CC)S(=O)(=O)c1ccc(C=CC(=O)Nc2cc(Cl)ccc2N2CCOCC2)cc1 | 65% (active) | 3% | 4 | 90% (active) | inactive | inactive | inactive | inactive |
| O=C(N[C@@H](CC1CCCCC1)C(=O)NC1CC1)c1ccc(O)c(-c2cccc(C(F)(F)F)c2)c1 | 47% | -5% | -4 | 99% (active) | inactive | inactive | inactive | inactive |
| CCCN(CCC)CCCCC(C)Nc1c2ccc(Cl)cc2nc2ccc(OC)cc12 (stereo not given) | 100% (active) | 42% | -2 | 102% (active) | inactive | inactive | inactive | inactive |
| COc1c(C2CCN(CCCCNC(=O)c3ccc(-c4ccc(Cl)cc4)cc3)CC2)ccc2c1C(C)(C)CCC2(C)C | 42% | 94% (active) | 1 | 95% (active) | inactive | inactive | inactive | inactive |
| NC(=NCc1ccccc1Cl)NCCc1c[nH]c2ccccc12 | 45% | 16% | 2 | 83% (active) | inactive | inactive | inactive | inactive |
| Cc1c(CN2CCCCC2)cccc1OCCCNc1nc(NCCc2ccc(O)cc2)nc(N2CCNCC2)n1 | 23% | 26% | 3 | 101% (active) | inactive | inactive | inactive | inactive |
| COc1ccc2nccc([C@@H](O)CN3CCC(NCCOc4c(C)cccc4F)CC3)c2c1 | 95% (active) | 4% | -5 | 100% (active) | inactive | inactive | inactive | inactive |
| O=C(/C=C/c1ccc(Cl)c(Cl)c1)N1CCC(CCN2CCC(c3c[nH]c4cc5c(cc34)OCO5)CC2)CC1 | 65% (active) | 46% | -4 | 99% (active) | inactive | inactive | inactive | inactive |
